# Data reported in PubChem BioAssay (NCATS).
# Results filed as inconclusive are left out. Calls of active or inactive are those of the source. Unless noted, calls come from the whole dose curve; as a rule, active = well fitted curve in the direction sought with a large enough effect; inconclusive = small, poorly fitted or top-dose-only effect, or another doubt; inactive = no such curve, though single readings can be large; an effect the other way counts as inactive or inconclusive.
# Columns and labels:
# [1] = qHTS Assay for Identifying Gametocytocidal Compounds (AID 743244); note: potency is the fitted concentration of half-maximal effect;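 for max response: % is set by controls: 0 for no effect and ±100 for the full control effect; actives lower the fluorescent signal which means gametocytes are killed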; details: P. falciparum 3D7 stage III-V gametocytes, alamarBlue, 72 h; max response: stronger effect = lower value
# Procedure, shortened: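 A resazurin-based viability read-out was applied to mature P. falciparum gametocytes: 72 h compound treatment, then 24 h dye incubation, with falling fluorescence signalling gametocytocidal effect.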
# [2] = qHTS profiling for inhibitors of Plasmodium falciparum (3D7) proliferation (AID 743322);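 note: infected erythrocytes exposed to compound for 72 h before lysis; 100% = DMSO vehicle wells and 0% = 0.29 µM artemisinin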; details: P. falciparum 3D7 proliferation; at 28.7 µM (top of the series)
# Procedure, shortened: (§1)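 Erythrocytes infected with P. falciparum (0.3% parasitemia, 2.5% hematocrit) incubated with compounds 72 h at 37 C, 5% CO2. Lysis with saponin/Triton buffer containing SYBR Green I, overnight at room temperature in the dark; DNA fluorescence (485/535 nm) normalised to 0.29 uM artemisinin and DMSO.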
# [3] = qHTS profiling for inhibitors of Plasmodium falciparum (DD2) proliferation (AID 743323; call rule not given here); details: lower = more inhibition; at 28.7 µM (top of the series)
# Procedure, shortened: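 Parasite DNA quantified by SYBR Green fluorescence (ex 485, em 535 nm) after saponin/Triton lysis and overnight dark incubation. Cultures: 0.3% parasitemia, 2.5% hematocrit, 72 h, 37 C; data scaled between DMSO and 0.29 uM artemisinin.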
# [4] = qHTS profiling for inhibitors of Plasmodium falciparum (HB3) proliferation (AID 743324); details: Plasmodium falciparum HB3 blood-stage proliferation; at 28.7 µM (top of the series);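 note: 100% = DMSO vehicle wells and 0% = artemisinin-treated control wells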
# Procedure, shortened: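 P. falciparum HB3 grown in erythrocytes (0.3% parasitemia, 2.5% hematocrit final) with compound for 72 h at 37 C, 5% CO2. Parasite DNA detected by SYBR Green after saponin/triton lysis overnight; normalized to 0.29 uM artemisinin and DMSO.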
# [5] = qHTS profiling of the MIPE4 collection as inhibitors of Plasmodium falciparum (3D7) proliferation (AID 743344; call rule not given here;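 note: scaled between DMSO vehicle wells and 0.29 µM artemisinin as full inhibition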); details: P. falciparum 3D7 in erythrocytes, SYBR Green DNA fluorescence, 72 h; at 28.5 µM (top of the series) unless noted
# Procedure, shortened: as §1
# [6] = qHTS profiling of the MIPE4 collection as inhibitors of Plasmodium falciparum (DD2) proliferation (AID 743345; call rule not given here); details: P. falciparum Dd2 in erythrocytes, SYBR Green DNA, 72 h; at 28.5 µM (top of the series) unless noted
# Procedure, shortened: as §1
# [7] = qHTS profiling of the MIPE4 collection as inhibitors of Plasmodium falciparum (HB3) proliferation (AID 743347; call rule not given here;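 note: plate controls were DMSO vehicle wells for no effect and artemisinin wells for full effect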); details: P. falciparum HB3 in erythrocytes, SYBR Green DNA, 72 h; at 28.5 µM (top of the series) unless noted
# Procedure, shortened: as §1
# [8] = High-throughput drug toxicity screening in the BPDCN cell line Gen2.2 (AID 1224824; call rule not given here;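 note: cells exposed to compounds for 48 h before reading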); details: Gen2.2 BPDCN cells; at 45.8 µM (top of the series) unless noted
# Procedure, shortened: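 CellTiter-Glo luminescence read after 48 h compound exposure at 37 C defines viability; percent activity set with DMSO as 100% and bortezomib (9.2 uM final) as 0%. 500 exponentially growing cells per well, RPMI plus 10% FBS.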
# [9] = High-throughput drug toxicity screening in the BPDCN cell line Cal-1 (AID 1224825; call rule not given here); details: Cal-1 BPDCN cell viability, qHTS; at 45.8 µM (top of the series) unless noted
# Procedure, shortened: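 Exponentially growing Cal-1 cells, 500 per well in phenol red-free RPMI with 10% FBS, were exposed to compounds for 48 h at 37 °C, 5% CO2. Viability was read by CellTiter-Glo luminescence and normalised to DMSO (100%) and 9.2 uM bortezomib (0%).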
# [10] = qHTS assay for measurement of the activity of small molecule inhibitors on Zika virus induced Caspase-3 activity in human iPSC derived neural progenitor cells (hNPCs) (AID 1224857); note: nearly all actives have a fitted effect of over 65% in size; note: potency is the fitted concentration of half-maximal effect
# Procedure, shortened: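 Quantitative HTS format: human iPSC neural progenitors, 1 h compound pretreatment, ZIKV 2 FFU/cell for 6 h at 37 C. Percent inhibition derived from luminescent caspase-3/7 signal between uninfected and infected controls.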
# [11] = qHTS assay for measurement of the activity of small molecule inhibitors on Zika virus induced Caspase-3 activity in human astrocytoma cells (AID 1224859); note: potency is the fitted concentration of half-maximal effect
# Procedure, shortened: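 Readout is luminescence from Caspase-Glo 3/7 added after a 6 h ZIKV infection (2 FFU/cell) of compound-pretreated (1 h) SNB-19 cells; data expressed as % inhibition versus uninfected and infected wells.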
# [12] = qHTS Screen of the MIPE 4.0 Collection Against Ewings Sarcoma (RDES) (AID 1259252); note: nearly all actives have a fitted effect of over 35% in size; note: potency is the fitted concentration of half-maximal effect
# Procedure, shortened: (§2)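 Compound titrations go onto adherent log-phase cells 4 h after seeding, incubate 48 h at 37C, then CellTiter-Glo luminescence reports viability relative to DMSO and cell-free controls.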
# [13] = qHTS Screen of the MIPE 4.0 Collection Against Ewings Sarcoma (EW8) (AID 1259255); note: nearly all actives have a fitted effect of over 35% in size; note: potency is the fitted concentration of half-maximal effect;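 for viability: 100% = DMSO-treated cells and 0% = medium-only wells without cells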
# Procedure, shortened: as §2
# [14] = qHTS assay for cell viability of HEK293 cells (AID 743288); details: ATP luminescence (CellTiter-Glo), 18 h, stronger effect = lower value; note: % is set by controls: 0 for no effect and ±100 for the full control effect; nearly all actives have a fitted effect of over 50% in size
# Procedure, shortened: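 Total intracellular ATP, measured with a luciferase-coupled reagent, indicates the number of viable HEK293 cells. Exposure to test chemicals lasts 18 h at 37 C in 1,536-well format at 2,000 cells/well.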
# [15] = qHTS assay for cell viability of the p53RE-bla HCT-116 cell line (AID 743292); note: % is set by controls: 0 for no effect and ±100 for the full control effect; nearly all actives have a fitted effect of over 55% in size
# Procedure, shortened: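 Intracellular ATP of p53RE-bla HCT-116 cells measured by luciferase luminescence following 16 h compound incubation at 37 C; DMSO-only wells served as vehicle controls.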
# [16] = qHTS profiling of the MIPE4 collection as inhibitors of Plasmodium falciparum (DD2) proliferation (Rep 2) (AID 743346; call rule not given here); details: P. falciparum Dd2 in erythrocytes, SYBR Green DNA, 72 h; at 28.5 µM (top of the series) unless noted
# Procedure, shortened: as §1
# [17] = qHTS Screen of the MIPE 4.0 Collection Against Ewings Sarcoma (TC71) (AID 1259253); note: nearly all actives have a fitted effect of over 40% in size; note: potency is the fitted concentration of half-maximal effect
# Procedure, shortened: as §2
SMILES,Potency [1],remaining parasite growth % (stronger effect = lower value) [2] [%],"activity, percent of control [3] [%]","remaining proliferation (% of control), lower = more inhibition [4] [%]","parasite growth, % of DMSO control [5] [%]","parasite growth remaining, % of DMSO control (lower = more inhibition) [6] [%]","growth, % of control [7] [%]","cell viability, % of control (lower = more cytotoxic) [8] [%]",viability (% of control) [9] [%],Potency [10],Potency [11],Potency [12],Potency [13],max response [14],outcome [15],"parasite growth, % of control (lower = inhibition) [16] [%]",Potency [17],max response [1]
Cn1c(Nc2ccc(C(F)(F)F)cc2)nc2cc(Oc3ccnc(-c4ncc(C(F)(F)F)[nH]4)c3)ccc21,23.5 µM (active),-1.53,0.692,-0.79,7.02,10.9,8.58,9.63,13.2,inactive,inactive,14.8 µM (active),5.26 µM (active),,,,,
Cc1cc(O)c2c(c1)C(=O)c1cccc(O)c1C2=O,,,,,91.5,85.9,110,99.4,94.6,inactive,inactive,inactive,inactive,-7.7% (inactive),inactive,121,,
Cc1coc2c1C(=O)C(=O)c1c-2ccc2c(C)cccc12,,,,,8.32,19.5,3.19,45.1,93.8,inactive,inactive,inactive,inactive,,,15.4,,
COc1cc([C@@H]2c3cc4c(cc3[C@H](O)[C@H]3COC(=O)[C@@H]23)OCO4)cc(OC)c1OC,,,,,,,,21.3,11.1,inactive,inactive,0.0743 µM (active),0.105 µM (active),,,29.1,0.187 µM (active),
C[C@@]12C(=O)OC(=O)[C@@]1(C)C1CCC2O1,,,,,12.4,14.9,7.05,5.4,3.87,inactive,inactive,2.64 µM (active),2.64 µM (active),,,13.5,,
CCOC(=O)[C@H](CCc1ccccc1)N[C@@H](C)C(=O)N1[C@@H](C(=O)O)C[C@H]2CCC[C@@H]21,,,,,8.54,9.73,4.34,7.77,4.82,inactive,inactive,5.26 µM (active),18.7 µM (active),,,14.6,,
CN1CCc2c(c3ccccc3n2Cc2ccc(C(=O)NO)cc2)C1,,,,,5.11,12.1,5.01,4.7,4.77,inactive,inactive,13.2 µM (active),13.2 µM (active),,,15.2,,
CC(N[C@H]1CCCC[C@H]1NC(=O)c1ccc(Cl)cc1)c1cccc2ccccc12 (stereo partly specified),,,,,,,,114,20.6,inactive,inactive,inactive,inactive,,,,,
CC(=O)OC[C@@H]1O[C@@H](n2ccc(=O)[nH]c2=O)[C@H](OC(C)=O)[C@H]1OC(C)=O,,,,,,115,250,154,104,inactive,inactive,inactive,inactive,,,141,inactive,
CC(C)N1[N]C(=C2C=c3cc(O)ccc3=N2)c2c(N)ncnc21,,,,,,13.1,3.6,2.36,2.77,inactive,inactive,1.87 µM (active),0.418 µM (active),,,,0.372 µM (active),
Nc1ccn(C2CO[C@H](CO)O2)c(=O)n1 (stereo partly specified),,,,,,105,,203,99.2,inactive,inactive,inactive,inactive,,,89.7,,19.9% (inactive)
Cn1cc(C2=C(c3c4n(c5ccccc35)CCC(CN)C4)C(=O)NC2=O)c2ccccc21 (stereo unspecified),,,,,,5.71,3.72,3.32,2.84,inactive,inactive,16.6 µM (active),18.7 µM (active),,,11,16.6 µM (active),
Cn1cnc(=N)c2[nH]cnc21,,,,,,6.87,3.51,128,8.73,inactive,inactive,0.296 µM (active),0.209 µM (active),,,7.19,0.235 µM (active),
CC[C@H](CC[C@@H](C)[C@H]1CC[C@H]2[C@@H]3CC=C4C[C@@H](O)CC[C@]4(C)[C@@H]3CC[C@]12C)C(C)C,,,,,,,100,114,107,inactive,inactive,inactive,inactive,,,,inactive,
COc1ccc(S(=O)(=O)Nc2cccnc2Nc2ccc(O)cc2)cc1,,,,,,94,51.4,4.34,8.72,inactive,inactive,0.0833 µM (active),0.0935 µM (active),,,85.5,0.148 µM (active),
OCCNC1CCCc2c1[nH]c1ccc(-c3ccccc3)cc21 (stereo unspecified),,,,,,,3.72,1.69,0.798,inactive,inactive,26.4 µM (active),23.5 µM (active),,,,20.9 µM (active),
O=C(C=CC=Cc1ccc2c(c1)OCO2)N1CCCCC1,,,,,87.5,15.8,95,122,101,14.8 µM (active),10.5 µM (active),inactive,inactive,,,123,,
NC(=O)c1cccc(-c2cccc(OC(=O)NC3CCCCC3)c2)c1,,,,,,,94.2,128,91.7,inactive,inactive,inactive,inactive,,,,inactive,
CC(C)(C)c1nc2c3cc[nH]c(=O)c3c3cc(F)ccc3c2[nH]1,,,,,59.4,94.4,58.6,20.2,26.4,inactive,inactive,4.18 µM (active),4.69 µM (active),,,62,,
